NOD2-RIPK2 inh: NOD2-RIPK2 binding disruptors in cells, primary screen, fluorescence, CHO cells, BLA complementation; CCF4 ratio; 360,000 compounds, 0.38% hits; inhibition, % at 4.98 µM; Receptor-interacting serine/threonine-protein kinase 2 (Homo sapiens), O43353; in the data active means inhibition above about 21%
Myeloid diff MLP: induction of myeloid progenitor differentiation, primary screen, cell-based, flow cytometry, MLPCN library | ER-HoxA9 myeloid progenitors, lysozyme-GFP differentiation | calls only at 10 µM | 360,000 compounds, 1% hits | AID 624256, 2012;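 active means normalized GFP-positive differentiation at or above the plate's own cutoff, the solvent-only control mean plus 3 SD; inconclusive means no clear call, values can overlap the other calls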;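 further: cells exposed to compound for four days before flow analysis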
ABCB6 inh 2: ABCB6 transporter inhibitors, primary screen, K562-ABCB6 cells, flow cytometry, MLPCN library | ATP-binding cassette sub-family B member 6 (Homo sapiens), Q9NP58 | K562-ABCB6 porphyrin accumulation, 1 h; hits give low values | fluorescence ratio to DMSO, % at 10 µM | 360,000 compounds, 0.19% hits;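 active means fluorescence ratio to DMSO below 75%, the collection mean minus 3 SD; inconclusive means too few cells collected in the well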;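 further: signal is porphyrin accumulated inside mitochondria; lower ratio means ABCB6 inhibition with less porphyrin fluorescence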
TLR4 MyD88 comp: inhibitors of TLR4-MyD88 association in cells, primary screen, cell-based, HeLa CL3-4, BLA complementation, FRET ratio; Toll-like receptor 4 (Homo sapiens) + Myeloid differentiation primary response protein …; inhibition, % at 8.4 µM; HeLa CL3-4 TLR4/MyD88 BLA complementation; 200,000 compounds, 0.18% hits; in the data active means inhibition above about 25%
TLR9-MyD88 block: inhibitors of TLR9-MyD88 association in cells, primary screen, cell-based, CHO, BLA complementation, fluorescence | Toll-like receptor 9 (Homo sapiens) + Myeloid differentiation primary response protein … | 340,000 compounds, 0.21% hits | CCF4 FRET ratio | inhibition, % at 4.98 µM;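 active means inhibition above the mean over all tested compounds plus 3 SD, cut at about 21% in these data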
TLR4 MyD88 cnf: TLR4-MyD88 association inhibitors, retest, confirmation, cell-based, HeLa CL3-4, BLA complementation, FRET ratio. shares compounds with TLR4 MyD88 comp. CCF4 FRET ratio. inhibition, % at 8.4 µM. 350 compounds, 50% hits. AID 941, 2007;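 active means mean inhibition across three repeat runs above about 25% carried over from the earlier screen, limit read from the data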
BLA inhibitor ct: beta-lactamase inhibition flagged in TLR4-MyD88 counter-screen | shares compounds with TLR4 MyD88 comp | HeLa BLA reporter, CCF4 FRET ratio | inhibition, % at 8.4 µM | 350 compounds, 63% hits | AID 1237;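 active means mean inhibition over three repeats above about 26% taken from the earlier screen, limit read from the data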;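 further: HeLa cells stably expressing beta-lactamase reporter as counterscreen for TLR4-MyD88 inhibitors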
TLR9-MyD88 cf: TLR9-MyD88 association inhibitors, retest, confirmation, cell-based, CHO, BLA complementation, fluorescence, triplicate. shares compounds with TLR9-MyD88 block. CCF4 FRET ratio. inhibition, % at 4.98 µM. 680 compounds, 51% hits;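 active means mean inhibition across three repeats above about 21% taken from the earlier screen, limit read from the data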;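 further: blue over green emission ratio reports constitutive TLR9 MyD88 association via BLA complementation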
Target sequence (Q9NR96 whole entry, looked up): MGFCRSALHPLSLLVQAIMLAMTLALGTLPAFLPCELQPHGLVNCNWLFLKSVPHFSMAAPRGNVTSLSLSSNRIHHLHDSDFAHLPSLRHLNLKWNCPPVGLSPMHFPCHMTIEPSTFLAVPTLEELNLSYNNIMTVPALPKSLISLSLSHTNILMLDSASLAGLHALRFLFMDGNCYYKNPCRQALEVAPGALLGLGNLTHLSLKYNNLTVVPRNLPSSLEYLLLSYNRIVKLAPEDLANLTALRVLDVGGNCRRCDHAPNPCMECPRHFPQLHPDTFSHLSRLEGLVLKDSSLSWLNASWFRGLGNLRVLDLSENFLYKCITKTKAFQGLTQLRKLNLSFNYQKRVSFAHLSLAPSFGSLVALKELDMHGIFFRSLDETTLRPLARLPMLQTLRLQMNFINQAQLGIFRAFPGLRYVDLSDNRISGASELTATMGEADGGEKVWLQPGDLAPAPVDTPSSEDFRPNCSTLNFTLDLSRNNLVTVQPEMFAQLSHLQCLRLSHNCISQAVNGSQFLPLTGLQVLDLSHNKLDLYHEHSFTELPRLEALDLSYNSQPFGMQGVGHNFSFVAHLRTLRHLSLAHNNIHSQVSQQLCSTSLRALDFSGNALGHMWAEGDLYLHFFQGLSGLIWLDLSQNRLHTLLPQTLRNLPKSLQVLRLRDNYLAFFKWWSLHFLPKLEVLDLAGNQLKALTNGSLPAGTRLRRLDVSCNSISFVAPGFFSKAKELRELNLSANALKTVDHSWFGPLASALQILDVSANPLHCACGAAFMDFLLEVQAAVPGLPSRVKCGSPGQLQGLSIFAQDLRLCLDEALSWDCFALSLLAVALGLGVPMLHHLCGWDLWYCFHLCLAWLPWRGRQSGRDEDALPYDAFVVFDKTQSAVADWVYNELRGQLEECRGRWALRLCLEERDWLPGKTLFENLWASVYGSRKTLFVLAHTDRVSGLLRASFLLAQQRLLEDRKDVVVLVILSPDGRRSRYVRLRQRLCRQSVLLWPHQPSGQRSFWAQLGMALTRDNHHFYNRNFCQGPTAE
BLA counter-1: beta-lactamase reporter inhibitors in CHO cells, artefact control for TLR9-MyD88 binding inhibitor project, cell-based, fluorescence | AID 540251, 2011 | 680 compounds, 7% hits | CHO-BLA cells, CCF4 FRET ratio, BLA reporter | shares compounds with TLR9-MyD88 block | inhibition, % at 4.98 µM;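 active means mean inhibition above a 50% cutoff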;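 further: counterscreen of TLR9-MyD88 hits on CMV-driven BLA in CHO-K1 cells; higher means less blue over green ratio so more BLA blockade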
TLR9 CHO tox: CHO cell viability loss – luminescence, single concentration, cytotoxicity control for TLR9-MyD88 binding inhibitor project; shares compounds with TLR9-MyD88 block; TLR9-MyD88 CHO cells cytotoxicity; inhibition, % at 4.98 µM; 680 compounds, 39% hits; AID 588336, 2011; in the data active means inhibition above about 11%
Myeloid diff: inducers of myeloid progenitor differentiation, confirmation, cell-based, GFP/Mac1 flow cytometry, cherry pick 01; shares compounds with Myeloid diff MLP; ER-HoxA9 myeloid progenitors, GFP/Mac1 double-positive flow; calls only; 2,300 compounds, 2% hits; AID 651706, 2012;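 active means share of green or green-and-red cells above 9 and 9% in run 1 or 4 and 3% in run 2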
GFP autofluor: compound fluorescence in myeloid differentiation counter-screen; shares compounds with Myeloid diff MLP; ER-HoxA9 myeloid progenitors, no estrogen, GFP autofluorescence flow cytometry; vehicle wells 0%, positive control 100%; fluorescence response, % (concentration not given with the values); 2,300 compounds, 7.4% hits; AID 651707;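 active means over 5% cells positive for green fluorescent reporter, or over 2% positive for both it and APC stain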
NOD2-RIPK2 conf: NOD2-RIPK2 binding disruptors, retest, confirmation, fluorescence, CHO cells, BLA complementation, triplicate. shares compounds with NOD2-RIPK2 inh. CCF4 FRET. inhibition, % at 4.98 µM. 1,200 compounds, 70% hits. AID 624370, 2012;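 active means mean inhibition across replicates above a set limit taken from the earlier primary screen, cut at about 21% in these data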
BLA counter-2: NOD2-RIPK2 counterscreen BLA reporter activity. shares compounds with NOD2-RIPK2 inh. CHO BLA reporter, CCF4 FRET ratio. inhibition, % at 4.98 µM. 1,200 compounds, 57% hits. AID 624371;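 active means mean inhibition above the low-control mean inhibition plus three low-control SD, cut at about 11% in these data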
Hits are given with their value; . = inactive; ? = inconclusive; / = no result given; + = active, no number. A selection: hits, their analogues and other compounds. The true share with any hit is near 1.7%.

SMILES | NOD2-RIPK2 inh | Myeloid diff MLP | ABCB6 inh 2 | TLR4 MyD88 comp | TLR9-MyD88 block | TLR4 MyD88 cnf | BLA inhibitor ct | TLR9-MyD88 cf | BLA counter-1 | TLR9 CHO tox | NOD2-RIPK2 conf | BLA counter-2 | others
CCCCCNC(=O)C(CCc1ccccc1)n1c(=O)c(-c2ccccc2)nc2ccccc21 (centres undefined) | . | . | / | / | / | / | / | / | / | / | / | /
CC(C)CC1C(=O)N(Cc2cn(CC3CCCCC3)nn2)CCS(=O)(=O)N1Cc1ccc(-c2ccncc2)cc1 (centres undefined) | . | . | . | / | . | / | / | / | / | / | / | / | Myeloid diff=.;GFP autofluor=.
CCCCn1c(N)c(N(CC(C)C)C(=O)c2cccc(OCc3ccccc3)c2)c(=O)[nH]c1=O | . | . | . | / | . | / | / | / | / | / | / | /
COC(=O)C1CC2=C(CCCC2=O)N(c2ccccc2)C1=O (centres undefined) | . | . | . | / | . | / | / | / | / | / | / | /
O=c1oc2cc(O)ccc2cc1-c1nc2c(s1)CCc1ccccc1-2 | 44 | + | . | 52 | 47 | 69 | 99 | 67 | 79 | . | 72 | 85
Nc1ccc2c3c(cccc13)C(=O)N(c1ccccc1)C2=O | 31 | + | . | 25 | 28 | . | 39 | . | . | . | 36 | 42 | Myeloid diff=.;GFP autofluor=.
C/C(=N\Nc1ccc([N+](=O)[O-])cc1)c1cc2ccccc2o1 | 57 | . | . | 60 | 58 | 54 | 87 | 44 | . | . | 67 | 72
Cc1[nH]c2ccccc2c1/C=N/Nc1ccc([N+](=O)[O-])cc1 | 28 | + | . | 31 | 26 | . | 43 | . | . | . | 30 | 42
Fc1ccc(C2CC(c3ccco3)=NN2c2ccccc2)cc1 (centres undefined) | . | . | . | . | . | / | / | / | / | / | / | /
Cc1cc(NC(=O)CSc2nc3c(C)cccc3cc2C)no1 | . | . | . | / | . | / | / | / | / | / | / | /
O=C(/C=C/c1cn(CC(O)CN2CCCCCC2)c2ccccc12)c1cccs1 (centres undefined) | 47 | + | . | 31 | 47 | 37 | 60 | 28 | . | . | 56 | 52
COC(=O)Cc1c(C)c2ccc(OC(=O)c3ccccc3)cc2oc1=O | . | . | . | . | . | / | / | / | / | / | / | / | Myeloid diff=.;GFP autofluor=.
N#C/C(=C/c1ccc(-c2ccc(S(N)(=O)=O)cc2)o1)c1nc2ccccc2s1 | 39 | + | . | 46 | 47 | 46 | 75 | 46 | . | 24 | 71 | 71
Cc1ccnc(N2C(=O)c3cccc4c([N+](=O)[O-])ccc(c34)C2=O)c1 | 88 | ? | . | 92 | 79 | 90 | 113 | 58 | 82 | 93 | 92 | 83
CC(=O)Nc1cc2c3c(cccc3c1)-c1ccccc1-2 | 22 | + | . | / | 24 | / | / | . | . | . | . | 36
ClC1(Cl)CC1CSc1nnc(-c2ccncc2)o1 (centres undefined) | . | . | . | / | . | / | / | / | / | / | / | /
O=C(Cn1ncc(Cl)c(Cl)c1=O)c1ccc(Cl)cc1 | 34 | ? | . | 29 | 32 | . | . | . | . | 72 | 39 | .
COc1ccc(C2c3cc4c(cc3OC(N3CCOCC3)C2C)OCO4)c(OC)c1 (centres undefined) | . | . | . | / | . | / | / | / | / | / | / | /
COc1ccc(-c2cc([C@H]3[C@@H]4C=CCC[C@@]4(C)C(=O)N3Cc3ccccc3)ccc2F)cc1OC | . | . | . | / | . | / | / | / | / | / | / | /
C/C(=N\Nc1ccc([N+](=O)[O-])cc1)c1ccc2c(c1)OCO2 | 23 | . | . | 32 | 32 | 35 | 60 | 28 | . | . | . | 25
COc1cc(/C=C/C(=O)CC(=O)/C=C/c2ccc(O)c(OC)c2)ccc1O | 37 | . | . | 32 | 28 | . | 43 | 30 | . | . | 59 | 61
Cc1cc(Cl)n2c(nc3ccccc32)c1C#N | 23 | ? | . | 45 | . | 52 | 56 | / | / | / | 86 | 63
O=C1c2cccc3c([N+](=O)[O-])ccc(c23)C(=O)N1Cc1cccnc1 | 78 | ? | . | 77 | 66 | 79 | 104 | 49 | 66 | 72 | 84 | 71
Cc1nc2c(C(=O)NCc3ccc4c(c3)OCO4)cnn2c(C)c1Cc1ccc(F)cc1Cl | . | . | . | . | . | / | / | / | / | / | / | /
C[C@@H]1CN([C@@H](C)CO)C(=O)CCCn2nncc2CO[C@@H]1CN(C)C(=O)CCC(F)(F)F | . | . | . | / | . | / | / | / | / | / | / | /
Cn1c(=O)c(NC2CCCCC2)c2c3c(cccc31)C(=O)c1ccccc1-2 | . | + | . | 48 | 22 | . | 49 | . | . | . | / | /
O=c1[nH]c2ccccc2nc1/C=C/c1ccc(O)cc1 | 38 | + | . | 36 | 36 | 30 | 53 | . | . | . | 42 | 53
N#C/C(=C\c1ccc(N2CCOCC2)o1)c1ccccc1 | . | / | . | . | . | / | / | / | / | / | / | /
O=c1oc2ccccc2cc1-c1nc2c(s1)CCc1ccccc1-2 | 40 | . | . | 31 | 49 | 47 | 81 | 51 | 58 | . | 69 | 79
O=C(COc1ccccc1Cl)NCCNC(=O)c1ccncc1 | . | . | . | / | . | / | / | / | / | / | / | / | Myeloid diff=.;GFP autofluor=.
